Test results reported in the supplement of paper PMC6555819.

Assays:
Assay in all cases: PBM binding z-score (relative to random genomic background probes); higher = stronger binding; sequences stand for … in GC…GCGATTGACAGCGTAGAATGAAGG
[1] = system: FXR:RXRa (NR concentration 270 nM, RXRa partner concentration 90 nM)
Summary of the method: (§1)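 Antibodies against each partner of ligand-free nuclear receptor dimers (one per run) detected binding on custom Agilent 4×180K protein-binding microarrays after 1 h incubation. The double-stranded probes had 34-nt variable regions carrying direct-repeat seeds, single-nucleotide variants, half-site ablations and random human genomic background sequences. Binding z-scores, from regression-normalized fluorescence, use the random background probes as reference.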

[2] = system: LXRa:RXRa (NR concentration 270 nM, RXRa partner concentration 90 nM)
Summary of the method: as §1

[3] = system: LXRa homodimer (NR concentration 270 nM)
Summary of the method: as §1

[4] = system: LXRb:RXRa (NR concentration 270 nM, RXRa partner concentration 90 nM)
Summary of the method: as §1

[5] = system: LXRb homodimer (NR concentration 270 nM)
Summary of the method: as §1

[6] = system: PPARa:RXRa (NR concentration 270 nM, RXRa partner concentration 90 nM)
Summary of the method: as §1

[7] = system: PPARg:RXRa (NR concentration 180 nM, RXRa partner concentration 90 nM)
Summary of the method: as §1

[8] = system: PPARg:RXRa 270nM:90nM, anti-RXR (NR concentration 270 nM, RXRa partner concentration 90 nM)
Summary of the method: as §1

[9] = system: PPARg:RXRa 30nM:10nM, anti-RXR (NR concentration 30 nM, RXRa partner concentration 10 nM)
Summary of the method: as §1

[10] = system: PPARg:RXRa 90nM:30nM, anti-RXR (NR concentration 90 nM, RXRa partner concentration 30 nM)
Summary of the method: as §1

[11] = system: PPARg:RXRa DBDmut IVT, anti-RXR (DBD mutation: RXRa K156A/R161A, NR concentration 270 nM, RXRa partner concentration 90 nM)
Summary of the method: as §1

[12] = system: PPARg:RXRa IVT, anti-PPARg (NR concentration 270 nM, RXRa partner concentration 90 nM)
Summary of the method: as §1

[13] = system: PPARg DBDmut:RXRa IVT, anti-PPARg (DBD mutation: PPARg1 K132A/R137A, NR concentration 270 nM, RXRa partner concentration 90 nM)
Summary of the method: as §1

[14] = system: PPARg DBDmut IVT, anti-PPARg (DBD mutation: PPARg1 K132A/R137A, NR concentration 270 nM)
Summary of the method: as §1

[15] = system: PPARg homodimer (NR concentration 180 nM)
Summary of the method: as §1

[16] = system: PXR:RXRa (NR concentration 270 nM, RXRa partner concentration 90 nM)
Summary of the method: as §1

[17] = system: PXR homodimer (NR concentration 270 nM)
Summary of the method: as §1

[18] = system: RARa:RXR (NR concentration 270 nM, RXRa partner concentration 90 nM)
Summary of the method: as §1

[19] = system: RARa homodimer (NR concentration 270 nM)
Summary of the method: as §1

[20] = system: RARb:RXRa (NR concentration 270 nM, RXRa partner concentration 90 nM)
Summary of the method: as §1

Sequence	PBM binding z-score [1]	PBM binding z-score [2]	PBM binding z-score [3]	PBM binding z-score [4]	PBM binding z-score [5]	PBM binding z-score [6]	PBM binding z-score [7]	PBM binding z-score [8]	PBM binding z-score [9]	PBM binding z-score [10]	PBM binding z-score [11]	PBM binding z-score [12]	PBM binding z-score [13]	PBM binding z-score [14]	PBM binding z-score [15]	PBM binding z-score [16]	PBM binding z-score [17]	PBM binding z-score [18]	PBM binding z-score [19]	PBM binding z-score [20]
CAAACTAGGTCACGAAAGGTCAAGGTCGAATGAC	7.28	7.82	6.86	6.75	1.7	6.43	10.6	8.38	7.12	8.5	8.73	9.06	5.16	2.59	5.42	6.88	3.03	7.71	3.81	5.62
CCAGACAGGTGAAAGTTAACTCAGTCTGGTACGC	-0.0765	0.237	-0.419	0.191	-0.617	2.21	2.62	4.15	1.99	3.83	1.64	1.56	-0.637	-0.25	0.325	0.141	-0.35	0.616	-0.352	1.04
CGTCCAAGGCCAAAGGTCAGTGAAGAGATGACGG	4.06	3.48	0.794	3.05	-0.142	5.2	7.29	6.97	5.65	7.26	0.453	3.33	-0.0649	-1.23	3.96	4.26	0.612	5.8	1.79	4.58
CCTTACGGGTCACTCCAGGCTATAGCATCGGAGT	4.45	5.59	-0.324	2.91	-0.145	4.07	2.95	3.31	0.716	1.9	2.55	3.11	-0.0425	-0.418	0.988	3.3	-0.213	3.16	0.0642	3.51
GCGACTGGAGCATCAGCAGGTTACCATAACTTAA	-0.588	-0.33	-0.742	-0.376	-1.27	0.165	0.329	-0.223	-0.632	-0.253	0.414	0.0135	-1.51	-0.56	-0.607	-0.228	-0.687	0.0402	-1.07	-0.26
ATCGACAGGTCGAGGTGAGTATAGAGAAAGGGAA	0.437	0.548	-0.71	0.0707	-0.444	1.51	0.748	0.211	0.16	0.281	-0.576	0.778	-0.0493	-0.0748	0.551	0.0775	0.0221	0.649	0.423	1.69
GCTCGGAGGACAAGGTCAGAGCATTGTCCGTAGA	1.99	1.75	-0.445	1.15	-0.84	2.48	0.798	1.67	-0.55	0.636	-0.234	0.996	-1.46	-0.733	0.964	1.69	-0.0134	2.26	-0.974	3.38
CGTCCAAGGTCATAGAAGGTCAGTGAAGACAGAT	7.45	7.22	4.12	5.81	0.783	5.53	5.05	5.64	2.37	4.36	3.2	4.17	0.653	0.867	2.94	6.39	3.15	5.72	1.77	5.41
TCATAGAGGTAAAGGTGAAAGTCGAACGATATGA	1.13	1.35	-0.575	1.3	-0.862	3.63	3.74	5.04	3.97	4.88	2.03	3.05	0.77	0.323	0.369	1.15	-0.365	2.03	0.137	2.19
CAAACTAGGTCACCGGAAGTTCAAAGTCCGCATG	5.16	5.88	4.93	4.26	1.06	5.9	9.18	7.54	5.95	7.54	8.47	9.21	5.32	4.81	7.04	6.19	6.26	5.86	1.72	4.85
CAAACTTGGTCACCGGAAGGTCAAAGTCCGCATG	3.58	3.72	3.5	3.39	0.75	3.7	2.29	3	0.605	2.01	2.35	3.45	0.726	1.15	2.58	4.26	1.08	4.78	0.786	3.77
TCATATAGGTAAATGCTAGGTGAAACTCCGATCT	1	0.883	0.327	0.756	-0.00744	1.4	0.976	2.12	4.01	2.96	4.38	2.75	0.957	1.1	0.711	0.57	0.499	0.959	0.953	0.548
TGTCAAAGTTCGAAGGTAACGTAAGTATCCACAC	1.54	1.56	0.166	1.27	-0.175	2.58	4.57	5	2.28	4.19	-0.516	2.26	1.29	0.86	0.387	1.64	0.292	2.13	0.23	2.34
ACAGACAGTTGAGTGAAGGTAACTCAGCTGGACG	0.127	-0.141	-0.198	-0.473	-0.26	-0.127	0.557	-0.26	-0.0499	-0.284	-0.279	0.038	-0.108	-0.693	-0.3	-0.386	-0.571	-0.397	-0.00601	-0.0285
